According to PubChem BioAssay (EPA / NIEHS):
“And” between values parts separate entries of the source, which are not always exact repeats. Equal values may be shown once. Some compounds were tested as several samples or in several runs, with calls that do not always agree. The source made the active and inactive calls. How the source made its calls: active means hit-call score of the fitted dose curve at least 0.9, where 1 is the maximum; inactive means score below 0.9.

Test: BSK_4H_Eotaxin3: BioMAP Diversity Plus: 4H Assay for Eotaxin 3 Biomarker Activity (AID 2283000)
Conditions: primary human endothelial cells (HUVEC); actives raise or lower the signal
Protocol: BSK_4H is a cell-based, multiplexed-readout assay that uses umbilical vein endothelium, a human vascular primary cell, with measurements taken at 24 hours after chemical dosing in a 96-well plate.BSK_4H_Eotaxin3 is an assay component measured in the BSK_4H assay. It measures Eotaxin-3 antibody related to regulation of gene expression using ELISA technology.Data from the assay component BSK_4H_Eotaxin3 was analyzed into 1 assay endpoint. This assay endpoint, BSK_4H_Eotaxin3, was analyzed with bidirectional fitting relative to DMSO as the negative control and baseline of activity. Using a type of binding reporter, gain or loss-of-signal activity can be used to understand changes in the signaling as they relate to the gene CCL26. Furthermore, this assay endpoint can be referred to as a primary readout, because this assay has produced multiple assay endpoints where this one serves a signaling function. To generalize the intended target to other relatable targets, this assay endpoint is annotated to the cytokine intended target family, where the subfamily is chemotactic factor.
The levels of cell surface (or secreted, indicated by the prefix "s") biomarker endpoints were measured by ELISA. Overt cytotoxicity to cells in confluent adherent cultures (all systems other than the BT system) was assessed by measuring total protein levels using sulforhodamine B (SRB) staining in parallel cultures at the time of biomarker measurements, indicated as SRB endpoints. For proliferation assays for adherent cell types, individual cell types are cultured at sub-confluence and relative cell numbers quantified by SRB staining at time points optimized for each system (48 h: 3C and CASM3C systems; 72 h: BT and HDF3CGF systems; 96 h: SAg system). SRB was performed by staining cells with 0.1% SRB after fixation with 10% TCA and reading wells at 560 nm.Viability and proliferation of PBMC (T cells) was quantified by Alamar Blue reduction for the SAg and BT systems. For PBMC viability (referred to as PBMC Cytotoxicity within the assay endpoint names), cells were plated (75,000/well in a 96-well plate) and then chemical samples added for 1 h before addition of activators, SEB and TSST-1 (20 ng/mL final concentration each). Cells were incubated for 90 h. Then, Alamar Blue (20 uL/well) (Invitrogen, Cat DAL1100) was added for 6 h, and the plates were read with a fluorescence microplate reader at 546/580 nm (excitation/emission). For PBMC proliferation, cells were plated and activated as above but incubated for only 16 h prior to addition of Alamar Blue. Plates were read after 6 h.
In the case of `NCC(F)(F)C(F)(F)C(F)(F)C(F)(F)C(F)(F)C(F)(F)C(F)(F)C(F)(F)F`, the outcome is reported as “inactive”.
With `CCN(CC)c1ccc(N=Nc2ccccc2)cc1` the AC50 was 13 µM (active).
For `O=S(=O)(O)CCC(F)(F)C(F)(F)C(F)(F)C(F)(F)C(F)(F)C(F)(F)C(F)(F)C(F)(F)F`, the outcome was “inactive”.
With `C=CC(=O)OCC(F)(F)C(F)(F)C(F)(F)C(F)(F)C(F)(F)C(F)(F)C(F)(F)C(F)F` the outcome was “inactive”.
In the case of `O=S(=O)(Cl)C(F)(F)C(F)(F)C(F)(F)C(F)(F)C(F)(F)C(F)(F)C(F)(F)C(F)(F)F`, the outcome is reported as “inactive”.
With `C[C@]12CC[C@H]3C(=CCc4cc(O)ccc43)[C@@H]1CCC2=O` the outcome was “inactive”.
For `Nc1cc([N+](=O)[O-])cc(Cl)c1O`, the outcome was “inactive”.
In the case of `O=C(Cl)C(F)(F)C(F)(F)C(F)(F)C(F)(F)C(F)(F)C(F)(F)C(F)(F)F`, the outcome is reported as “inactive”.
For `OCCCCC(F)(F)C(F)(F)C(F)(F)C(F)(F)F`, the outcome was “inactive”.
For `Cc1cc(C)c(O)c(C(C)(C)C)c1`, the AC50 was 30.4 µM (active).
In the case of `OCC(O)CC(F)(F)C(F)(F)C(F)(F)C(F)(F)F` (stereo not given), the outcome is reported as “inactive”.
For `NC(=O)C(F)(F)C(F)(F)C(F)(F)C(F)F`, the outcome was “inactive”.
With `FC(F)(F)C(F)(F)C(F)(F)C(F)(F)C(F)(F)C(F)(F)C(F)(F)CCI` the outcome was “inactive”.
For `O=C(Cl)C(F)(F)C(F)(F)C(F)(F)C(F)(F)C(F)(F)C(F)(F)F`, the outcome was “inactive”.
In the case of `FC(F)(F)C(F)(F)C(F)(F)C(F)(F)C(F)(F)C(F)(F)CC[Si](Cl)(Cl)Cl`, the outcome is reported as “inactive”.
For `C=CC(=O)OCC(F)(F)C(F)(F)C(F)(F)COC(=O)C=C`, the AC50 was 9.89 µM (active) and 8.33 µM (active).
In the case of `OCCCC(F)(F)C(F)(F)C(F)(F)C(F)(F)C(F)(F)C(F)(F)C(F)(F)C(F)(F)F`, the AC50 is reported as 18.9 µM (active) and 31.8 µM (active).
With `O=C=Nc1cccc2c(N=C=O)cccc12` the outcome was “inactive”.
In the case of `FC(F)(F)C(F)(F)C(F)(F)CC1CO1` (stereo not given), the outcome is reported as “inactive”.
With `OCC(F)(F)C(F)(F)C(F)(F)C(F)(F)C(F)(F)C(F)(F)C(F)(F)C(F)(F)CO` the AC50 was 38 µM (active) and the outcome was “inactive”.
In the case of `NC(=O)C(F)(F)C(F)(F)C(F)(F)C(F)(F)C(N)=O`, the outcome is reported as “inactive”.
With `CCN(CC)c1ccc2c(c1)Oc1cc(N(CC)CC)ccc1C21OC(=O)c2ccccc21` the outcome was “inactive”.
For `O=C1C=CC(=O)N1c1ccc(Cc2ccc(N3C(=O)C=CC3=O)cc2)cc1`, the AC50 was 6.05 µM (active).
For `CCN(CC)c1ccc(C=O)c(O)c1`, the outcome was “inactive”.
For `O=C(O)C(F)(F)C(F)(F)C(F)(F)C(=O)O`, the outcome was “inactive”.
For `O=C(O)CCC(F)(F)C(F)(F)C(F)(F)C(F)(F)C(F)(F)C(F)(F)C(F)(F)F`, the outcome was “inactive”.
With `O=C(O)CCC(F)(F)C(F)(F)C(F)(F)F` the outcome was “inactive”.
For `O=C=NCc1cccc(CN=C=O)c1`, the outcome was “inactive”.
For `CCOC(=O)CC(=O)C(F)(F)C(F)(F)F`, the outcome was “inactive”.
In the case of `O=C1c2c(O)ccc(Nc3ccc(CCO)cc3)c2C(=O)c2c([N+](=O)[O-])ccc(O)c21`, the AC50 is reported as 9.19 µM (active).
With `O=S(=O)(OCC(F)(F)F)C(F)(F)C(F)(F)C(F)(F)C(F)(F)F` the outcome was “inactive”.
With `NCC(F)(F)C(F)(F)C(F)(F)C(F)(F)C(F)(F)C(F)(F)F` the outcome was “inactive”.
In the case of `O=C(F)C1(F)C(F)(F)C(F)(F)C(F)(F)C(F)(F)C1(F)F`, the outcome is reported as “inactive”.
In the case of `CN(C(=O)C(F)(F)C(F)(F)C(F)(F)F)[Si](C)(C)C`, the outcome is reported as “inactive”.
With `O=S(=O)(O)CCC(F)(F)C(F)(F)C(F)(F)C(F)(F)F` the outcome was “inactive”.
For `C=C(C)C(=O)OCC(F)(F)C(F)(F)C(F)(F)C(F)F`, the outcome was “inactive”.
In the case of `Cc1ccc(S(=O)(=O)C(I)I)cc1`, the AC50 is reported as 1.84 µM (active).
With `O=C(O)C(F)(F)C(F)(F)C(F)(F)OC(F)(C(F)(F)F)C(F)(F)F` the outcome was “inactive”.
In the case of `CCN=C1C=CC(=C(c2ccc(N(CC)CC)cc2)c2ccc(N(CC)CC)cc2)c2ccccc21`, the AC50 is reported as 1.74 µM (active).
